miR122 inh: miR-122 sensor activation; Huh7 psiCHECK-miR122 Renilla luciferase sensor, 48 h; activation, % at 12.5 µM; hit rate 0.14% among 340,000;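 active = mean activation of 30% or more, with every replicate also reaching 30%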;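 also: 0% = median of neutral control wells and 100% = median of positive control wells; higher luciferase signal means stronger suppression of miR-122 activity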
The depositor's hits bear a star. The entries come from a sample that favours hits as a whole.

SMILES	miR122 inh
O=c1cc(C2CCNCC2)[nH][nH]1	-156
Oc1ccc(/C=N/NP(=S)(c2ccccc2)c2ccccc2)cc1	-96
COc1ccc(NP(=O)(Oc2ccc(Cl)cc2)Oc2ccc(Cl)cc2)cc1OC	-136
COc1ccc2c(c1)c(CCN)c(C)n2Cc1ccccc1	52*
COc1ccc(C2SCC(=O)Nc3c2c(=O)[nH]n3C2CCCCCC2)cc1 (stereo not drawn)	37*
COc1cc2c(c(OC)c1OC)-c1ccc(O)c(=O)cc1C(NC(C)=O)CC2 (stereo not drawn)	-97
O=C1NC(=O)C(CCc2ccncc2)(Cc2cccc(Cl)c2Cl)C(=O)N1c1ccc(Br)cc1 (stereo not drawn)	-491
O=c1c2ccccc2nc(/C=C/c2ccc([N+](=O)[O-])o2)n1-c1ccc(O)cc1	-95
CCOc1ccccc1NC(=O)N1CCC2(CC1)OCCO2	-115
CCCCn1nnnc1C(c1cccc(OC)c1OC)N1CCC2(CC1)C(=O)NCN2c1ccccc1 (stereo not drawn)	-92

High-throughput results from PubChem.
